{
  "source": "the supplement of paper PMC8728848",
  "test_in_all_cases": "glycan array binding signal (z-score within array); higher = stronger binding",
  "settings_in_all_cases": "glycan notation: IUPAC condensed, linker removed",
  "key": {"[1]": {"tested_on": "Gal(b1-4)GlcNAc(b1-2)Man(a1-6)[GlcNAc(b1-2)Man(a1-3)]Man(b1-4)GlcNAc(b1-4)GlcNAc", "summary_of_the_method": "(§1)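 Columns mapping to the same glycan were averaged after glycan names were converted to IUPAC-condensed notation. The data come from 3228 arrays in the Consortium for Functional Glycomics database, limited to those with an available protein sequence. Binding is reported as a within-array Z-score averaged across arrays of one protein sequence and across linkers.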"}, "[2]": {"tested_on": "Gal(b1-4)GlcNAc(b1-2)[Gal(b1-4)GlcNAc(b1-6)]Man(a1-6)[Gal(b1-4)GlcNAc(b1-2)Man(a1-3)]Man(b1-4)GlcNAc(b1-4)[Fuc(a1-6)]GlcNAc", "summary_of_the_method": "as §1"}, "[3]": {"tested_on": "Gal(b1-4)GlcNAc(b1-2)[Gal(b1-4)GlcNAc(b1-6)]Man(a1-6)[GlcNAc(b1-4)][Gal(b1-4)GlcNAc(b1-2)[Gal(b1-4)GlcNAc(b1-4)]Man(a1-3)]Man(b1-4)GlcNAc(b1-4)[Fuc(a1-6)]GlcNAc", "summary_of_the_method": "as §1"}, "[4]": {"tested_on": "Gal(b1-4)GlcNAc(b1-3)Gal(b1-4)GlcNAc(b1-3)Gal(b1-4)GlcNAc(b1-2)[Gal(b1-4)GlcNAc(b1-3)Gal(b1-4)GlcNAc(b1-3)Gal(b1-4)GlcNAc(b1-6)]Man(a1-6)[Gal(b1-4)GlcNAc(b1-3)Gal(b1-4)GlcNAc(b1-3)Gal(b1-4)GlcNAc(b1-2)Man(a1-3)]Man(b1-4)GlcNAc(b1-4)[Fuc(a1-6)]GlcNAc", "summary_of_the_method": "as §1"}, "Gal(b1-4)GlcNAc(b1-2)Man": {"tested_on": "Gal(b1-4)GlcNAc(b1-2)Man", "summary_of_the_method": "as §1"}, "[5]": {"tested_on": "Gal(b1-4)GlcNAc(b1-2)[Gal(b1-4)GlcNAc(b1-6)]Man(a1-6)[Gal(b1-4)GlcNAc(b1-2)Man(a1-3)]Man(b1-4)GlcNAc(b1-4)GlcNAc", "summary_of_the_method": "as §1"}, "[6]": {"tested_on": "Gal(b1-4)GlcNAc(b1-3)Gal(b1-4)GlcNAc(b1-3)Gal(b1-4)GlcNAc(b1-2)Man(a1-3)[Gal(b1-4)GlcNAc(b1-3)Gal(b1-4)GlcNAc(b1-3)Gal(b1-4)GlcNAc(b1-2)Man(a1-6)]Man(b1-4)GlcNAc(b1-4)GlcNAc", "summary_of_the_method": "as §1"}, "[7]": {"tested_on": "Gal(b1-4)GlcNAc(b1-3)Gal(b1-4)GlcNAc(b1-3)Gal(b1-4)GlcNAc(b1-2)Man(a1-3)[Gal(b1-4)GlcNAc(b1-3)Gal(b1-4)GlcNAc(b1-3)Gal(b1-4)GlcNAc(b1-2)Man(a1-6)]Man(b1-4)GlcNAc(b1-4)[Fuc(a1-6)]GlcNAc", "summary_of_the_method": "as §1"}, "[8]": {"tested_on": "Gal(b1-4)GlcNAc(b1-3)Gal(b1-4)GlcNAc(b1-3)Gal(b1-4)GlcNAc(b1-3)Gal(b1-4)GlcNAc(b1-2)Man(a1-3)[Gal(b1-4)GlcNAc(b1-3)Gal(b1-4)GlcNAc(b1-3)Gal(b1-4)GlcNAc(b1-3)Gal(b1-4)GlcNAc(b1-2)Man(a1-6)]Man(b1-4)GlcNAc(b1-4)[Fuc(a1-6)]GlcNAc", "summary_of_the_method": "as §1"}, "[9]": {"tested_on": "Gal(b1-4)GlcNAc(b1-2)Man(a1-3)[Gal(b1-4)GlcNAc(b1-2)Man(a1-6)]Man(b1-4)GlcNAc(b1-4)GlcNAc", "summary_of_the_method": "as §1"}, "[10]": {"tested_on": "Gal(b1-4)GlcNAc(b1-2)Man(a1-6)[Man(a1-3)]Man(b1-4)GlcNAc(b1-4)GlcNAc", "summary_of_the_method": "as §1"}, "[11]": {"tested_on": "Gal(b1-4)GlcNAc(a1-6)Gal(b1-4)GlcNAc", "summary_of_the_method": "as §1"}, "[12]": {"tested_on": "Gal(b1-4)GlcNAc(b1-2)Man(a1-3)[Man(a1-6)]Man(b1-4)GlcNAc(b1-4)GlcNAc", "summary_of_the_method": "as §1"}, "[13]": {"tested_on": "Gal(b1-4)GlcNAc(b1-2)Man(a1-3)Man(b1-4)GlcNAc(b1-4)GlcNAc", "summary_of_the_method": "as §1"}, "[14]": {"tested_on": "Gal(b1-4)GlcNAc(b1-2)Man(a1-3)[Gal(b1-4)GlcNAc(b1-2)Man(a1-6)]Man(b1-4)GlcNAc(b1-4)[Fuc(a1-6)]GlcNAc", "summary_of_the_method": "as §1"}, "[15]": {"tested_on": "Gal(b1-4)GlcNAc(b1-2)Man(a1-3)[GlcNAc(b1-2)Man(a1-6)]Man(b1-4)GlcNAc(b1-4)GlcNAc", "summary_of_the_method": "as §1"}, "[16]": {"tested_on": "Gal(b1-4)GlcNAc(b1-3)Gal(b1-4)GlcNAc(b1-2)Man(a1-3)[Gal(b1-4)GlcNAc(b1-3)Gal(b1-4)GlcNAc(b1-2)Man(a1-6)]Man(b1-4)GlcNAc(b1-4)GlcNAc", "summary_of_the_method": "as §1"}, "[17]": {"tested_on": "Gal(b1-4)GlcNAc(b1-3)Gal(b1-4)GlcNAc(b1-2)[Gal(b1-4)GlcNAc(b1-3)Gal(b1-4)GlcNAc(b1-6)]Man(a1-6)[Gal(b1-4)GlcNAc(b1-3)Gal(b1-4)GlcNAc(b1-2)Man(a1-3)]Man(b1-4)GlcNAc(b1-4)GlcNAc", "summary_of_the_method": "as §1"}, "[18]": {"tested_on": "Gal(b1-4)GlcNAc(b1-2)Man(a1-6)Man(b1-4)GlcNAc(b1-4)GlcNAc", "summary_of_the_method": "as §1"}, "[19]": {"tested_on": "Gal(b1-4)GlcNAc(b1-3)Gal(b1-4)GlcNAc(b1-3)Gal(b1-4)GlcNAc(b1-3)Gal(b1-4)GlcNAc(b1-2)[Gal(b1-4)GlcNAc(b1-3)Gal(b1-4)GlcNAc(b1-3)Gal(b1-4)GlcNAc(b1-3)Gal(b1-4)GlcNAc(b1-6)]Man(a1-6)[Gal(b1-4)GlcNAc(b1-3)Gal(b1-4)GlcNAc(b1-3)Gal(b1-4)GlcNAc(b1-3)Gal(b1-4)GlcNAc(b1-2)Man(a1-3)]Man(b1-4)GlcNAc(b1-4)[Fuc(a1-6)]GlcNAc", "summary_of_the_method": "as §1"}},
  "note": "Shown is part of a subset that was picked to be rich in the strongest signals.",
  "data": [
    {"substance": "AgI/II Vhelical-GFP (Streptococcus mutans)", "values": [
      {"measurement": "glycan array binding signal (z-score)", "setting": "[1]", "result": -0.18},
      {"measurement": "glycan array binding signal (z-score)", "setting": "[2]", "result": -0.078},
      {"measurement": "glycan array binding signal (z-score)", "setting": "[3]", "result": -0.092},
      {"measurement": "glycan array binding signal (z-score)", "setting": "[4]", "result": 0.214}
    ]},
    {"substance": "LcI (Legionella pneumophila)", "values": [
      {"measurement": "glycan array binding signal (z-score)", "setting": "Gal(b1-4)GlcNAc(b1-2)Man", "result": 0.449},
      {"measurement": "glycan array binding signal (z-score)", "setting": "[5]", "result": 0.017},
      {"measurement": "glycan array binding signal (z-score)", "setting": "[6]", "result": 0.132},
      {"measurement": "glycan array binding signal (z-score)", "setting": "[7]", "result": -0.212},
      {"measurement": "glycan array binding signal (z-score)", "setting": "[8]", "result": 0.132}
    ]},
    {"substance": "SiiE (Salmonella typhimurium), A0A0H3NVH0", "values": [
      {"measurement": "glycan array binding signal (z-score)", "setting": "[9]", "result": 2.4},
      {"measurement": "glycan array binding signal (z-score)", "setting": "[10]", "result": 0.213}
    ]},
    {"substance": "SpGH101 (Streptococcus pneumoniae), Q8DR60", "values": [
      {"measurement": "glycan array binding signal (z-score)", "setting": "[11]", "result": -0.178},
      {"measurement": "glycan array binding signal (z-score)", "setting": "[12]", "result": -0.069}
    ]},
    {"substance": "BambL (Burhholderia ambifaria), Q0B4G1", "values": [
      {"measurement": "glycan array binding signal (z-score)", "setting": "[13]", "result": -0.313},
      {"measurement": "glycan array binding signal (z-score)", "setting": "[14]", "result": 0.351},
      {"measurement": "glycan array binding signal (z-score)", "setting": "[15]", "result": -0.301}
    ]},
    {"substance": "AgI/IIC123-GFP (Streptococcus mutans)", "values": [
      {"measurement": "glycan array binding signal (z-score)", "setting": "[5]", "result": -0.449},
      {"measurement": "glycan array binding signal (z-score)", "setting": "[3]", "result": -0.015},
      {"measurement": "glycan array binding signal (z-score)", "setting": "[16]", "result": 3.9},
      {"measurement": "glycan array binding signal (z-score)", "setting": "[17]", "result": -0.185}
    ]},
    {"substance": "Epa22", "values": [
      {"measurement": "glycan array binding signal (z-score)", "setting": "[14]", "result": 1.95}
    ]},
    {"substance": "Wza (Escherichia coli), P0A930", "values": [
      {"measurement": "glycan array binding signal (z-score)", "setting": "[18]", "result": 1.02}
    ]},
    {"substance": "Actinohivin (Actinomycete K97)", "values": [
      {"measurement": "glycan array binding signal (z-score)", "setting": "[4]", "result": 0.097},
      {"measurement": "glycan array binding signal (z-score)", "setting": "[19]", "result": -0.012}
    ]}
  ]
}
